# Reference: article PMC5540273 (PLoS ONE, 2017)
# How the values were obtained:
# Settings in all cases: concentration: 1 μM,replicates: in singlicate; n = 1
# STK36 = test system: STK36
# STK39 = test system: STK39
# SYK = test system: SYK
# SgK110 = test system: SgK110
# TAK1 = test system: T1, TAK1
# T1 construct: gene MAP3K7
# TAOK1 = test system: TAOK1
# TAOK2 = test system: TAOK2
# TAOK3 = test system: TAOK3
# TBK1 = test system: TBK1
# TEC = test system: TEC
# 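Also: KINOMEscan kinase panel screen.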
SMILES,%Inh (STK36),%Inh (STK39),%Inh (SYK),%Inh (SgK110),%Inh (TAK1),%Inh (TAOK1),%Inh (TAOK2),%Inh (TAOK3),%Inh (TBK1),%Inh (TEC)
Cn1ccc2ncnc(Oc3ccc(NC(=O)Nc4cnn(C(C)(C)C)c4)c(Cl)c3)c21,7%,0%,0%,38%,85%,0%,15%,0%,10%,0%
CN(c1ccccc1CNc1nc(Nc2ccc3c(c2)CC(=O)N3)ncc1C(F)(F)F)S(C)(=O)=O,8%,0%,86%,0%,76%,92.7%,6%,86%,48%,0%
CC(C)c1nc(-c2cccc(NS(=O)(=O)c3ccccc3)c2)c(-c2ccnc(Nc3ccc4c(c3)CN(C)CC4)n2)s1 [GSK1649598],100%,85%,0%,0%,51%,97.2%,98.5%,97.8%,40%,94.2%
COc1cc(Nc2nccc(N3CCC(NC(=O)c4cccc(C#N)c4)C3)n2)cc(OC)c1OC (stereo not shown) [GSK1379751],0%,0%,0%,0%,0%,0%,0%,0%,10%,0%
O=C(Nc1cccc(C(F)(F)F)c1)c1cccc(Oc2ccc3nccn3n2)c1,0%,2%,14%,26%,4%,4%,9%,0%,12%,7%
Cn1ccc2ncnc(Oc3ccc(NC(=O)Nc4cccc(C(F)(F)F)c4)c(Cl)c3)c21,0%,0%,1%,0%,31%,0%,23%,0%,15%,0%
O=C(NOCC1CC1)c1cc(Br)c(F)c(F)c1Nc1ccc(I)cc1Cl,0%,0%,13%,0%,0%,0%,27%,0%,5%,0%
Cc1cccc(-c2nc(Nc3ccncc3)c3sccc3n2)n1 [GW869641],24%,0%,20%,15%,44%,45%,7%,38%,31%,0%
Cc1ccn2nc(-c3ccc(F)cc3)c(-c3ccncc3)c2c1.Cl [GW457859],24%,4%,18%,0%,64%,0%,0%,0%,14%,0%
CN1CCN(CCCNc2nccc(-c3c(-c4ccc(F)cc4)nn4cc(C(N)=O)ccc34)n2)CC1 [GW622475],98.9%,23%,11%,7%,29%,13%,0%,10%,0%,8%
Cn1ccc2ncnc(Oc3ccc(NC(=O)Nc4ccnc(C(F)(F)F)c4)c(Cl)c3)c21,0%,0%,0%,47%,2%,0%,0%,0%,0%,0%
O=C(Nc1ccccc1)c1cccc(Oc2ccc3nccn3n2)c1,5%,3%,14%,6%,11%,5%,0%,0%,0%,0%
NC(=O)Nc1sc(-c2ccc(F)cc2)cc1C(N)=O [GW789449],0%,0%,32%,0%,75%,61%,41%,3%,41%,1%
CCNCC(Cc1ccccc1)NC(=O)c1cc(Br)c(-c2ccnc3[nH]ccc23)s1.Cl.Cl (stereo not shown) [GSK1383280],0%,0%,0%,79%,19%,54%,0%,15%,26%,0%
C[C@@H]1CNc2c(sc3ccc4nc(-c5ccc(O)cc5)ccc4c23)C(=O)N1,5%,6%,0%,0%,44%,86%,0%,0%,8%,5%
CC(=O)Nc1nc2cnc(Nc3cc(NC(=O)c4cccc(CC(C)(C)C#N)c4)ccc3C)nc2s1,8%,22%,0%,0%,41%,0%,0%,0%,12%,7%
O=C(Nc1n[nH]c2cc(-c3ccco3)ccc12)C1CC1 [SB-737447],0%,5%,19%,0%,11%,65%,5%,12%,25%,2%
Cc1n[nH]c2cc(Nc3ccnc(Nc4cccc(CN5CCOCC5)c4)n3)ccc12 [GW682569],9%,16%,34%,0%,57%,0%,0%,0%,63%,0%
NC(=O)c1ccc(-c2cc3ncnc(SCC(=O)O)c3s2)cc1,0%,0%,0%,0%,0%,0%,0%,0%,8%,0%
Cc1ccc(CC(=O)N2CCc3cc(-c4cn(C)c5ncnc(N)c45)ccc32)cc1 [GSK2634758],3%,1%,33%,0%,17%,0%,0%,0%,4%,0%
C[C@@H](Oc1cc(-n2cnc3cc(-c4ccncc4)ccc32)sc1C(N)=O)c1ccccc1Cl [GSK479719],0%,6%,52%,0%,0%,0%,0%,0%,0%,7%
CS(=O)(=O)Nc1ccc(-c2ccnc3[nH]ccc23)cc1 [GSK993273],0%,24%,52%,0%,33%,27%,0%,0%,10%,16%
